In the library only some 3.6% were active in any assay of this set; here they are far more common.
B2AR arrestin ag = qHTS assay of beta-arrestin-biased ligands of beta2-adrenergic receptor: NCGC Sytravon Library Screen | Beta-2 adrenergic receptor (Homo sapiens), P07550 | AID 1347077, 2019 | HTLA Tango cells, beta-arrestin recruitment, luciferase luminescence, 18 h | Potency, µM (titrated, usually from 46.1 µM), usual class: activators | 44,000 tested, under 10 active;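 further: potency means the concentration at half of the fitted maximal effect; 0% = DMSO and full agonism = EC100 isoproterenol or metaproterenol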
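Tango cell line, 1% FBS DMEM; cpd titration up to 46 microM; 18 hr, 37 degrees C, 5% CO2. Luciferin/ATP substrate mix added, 15 min RT, luminescence. %Activity, CRC fitting, curve-class categorization.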
NTMT1 inh = Primary qHTS for Inhibitors of N-terminal methyltransferase 1 (NTMT1): MTaseGlo Assay | N-terminal Xaa-Pro-Lys N-methyltransferase 1 (Homo sapiens), Q9BV86 | NTMT1 MTase-Glo SAH luminescence, purified enzyme | Potency, µM (doses to about 114 µM), inactives show at the top dose activity change, negative = inhibition, usual class: inhibitors | actives 2.5% (n = 59,000);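 further: potency means the concentration at half of the fitted maximal effect; plate controls were DMSO vehicle for no effect and no enzyme for full effect; nearly all actives have a fitted effect of over 65% in size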
Target sequence (Q9BV86 whole entry, looked up): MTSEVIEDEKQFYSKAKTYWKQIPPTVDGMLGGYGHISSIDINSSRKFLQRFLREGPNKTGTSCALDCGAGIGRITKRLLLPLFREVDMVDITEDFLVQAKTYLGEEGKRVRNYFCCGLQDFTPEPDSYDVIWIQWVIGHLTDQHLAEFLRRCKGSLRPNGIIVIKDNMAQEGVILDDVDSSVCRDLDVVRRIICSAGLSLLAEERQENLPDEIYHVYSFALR
GPR32 ag = qHTS for Agonists of Human Resolvin D1 Receptor DRV1; actives 2.5% (n = 48,000); AID 1346428, 2018; CHO-K1 GPR32 beta-arrestin PathHunter luminescence, 90 min; zero percent set by DMSO-only wells; activation, % at 76.9 µM; Probable G-protein coupled receptor 32 (Homo sapiens), O75388;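 active means activation of at least 60% and not above a set upper limit, about 1 call in 100 departs from these limits; inconclusive means activation of 40% to 60%, or above that upper limit; inactive means activation under 40%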; further: 0% is about no effect
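Cells are plated overnight, treated with compounds in DMSO for 90 minutes at 37 °C, and developed with PathHunter detection reagent for 1 hour before luminescence is read; signal reflects beta-arrestin binding to GPR32 in engineered CHO-K1 cells.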
GALK inh = qHTS Assay for Inhibitors of Human Galactokinase (GALK): NCGC Sytravon Library Screen; 44,000 tested, under 10 active; recombinant GALK, Kinase-Glo ATP luminescence, 1 h; AID 1347072, 2019; Potency, µM (series often up to 57.5 µM), for the others: top-dose activity, negative = inhibition, hits mostly inhibitors;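 further: plate controls were full GALK reaction for no effect and reaction lacking GALK for full effect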
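5 nM GALK with 35 µM ATP and 100 µM galactose in HEPES pH 8.0, MgCl2, NaCl, DTT, BSA; 1 h RT reaction, remaining ATP detected by Kinase-Glo Plus luminescence after 10 min; qHTS concentration series.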
GALC G270D act = A Novel Cell-Based Assay to Identify Small Molecules for B -Galactocerebrosidase; AID 1159614, 2016; 145M-Twi-hGALC-G270D cells (Twitcher mouse brain line with human GALC G270D), HMU-beta-Gal fluorescence, 48 h; P54803; Potency, µM (doses to about 57.5 µM), usual class: activators; actives 0.1% (n = 45,000); further: potency means the concentration at half of the fitted maximal effect; 0% is about no effect; nearly all actives have a fitted effect of over 65% in size
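Live 145M-Twi cells (Twitcher mouse brain-derived, GALC-null) stably expressing human GALC-G270D, with a wild-type GALC line, were compound-treated. Residual GALC activity was then read as fluorescence from 0.1 mM final HMU-β-gal at pH 5.2; higher signal means activation.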
DYRK1A inh-1 = Assay for Inhibitors of Dual-Specificity Tyrosine-(Y)-Phosphorylation Regulated Kinase 1A (Kinase-Glo assay) | shares compounds with NTMT1 inh | Potency, µM (top dose mostly 76.9 µM), without a hit: at the top dose activity change, negative = inhibition, usual class: inhibitors | recombinant DYRK1A, Kinase-Glo ATP depletion luminescence | AID 2705, 2010 | actives 80% (n = 100)
CLK4 RBC = Kinase Inhibition Study on Inhibitors of CDC-like Kinase 4 (Reaction Biology data): SAR round 2. shares compounds with NTMT1 inh. Reaction Biology kinase assay, 10 uM ATP. Potency, µM, actives largely listed as inhibitors. actives 100% (n = 65). AID 504421, 2011; calls by dose curve
DYRK1A inh-2 = Kinase Inhibition Study on Inhibitors of Dyrk1a (Reaction Biology data); AID 504424, 2011; Potency, µM, usual class: inhibitors; shares compounds with NTMT1 inh; actives 90% (n = 65); Reaction Biology kinase assay, 10 uM ATP;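 active means compounds that showed inhibition of Dyrk1a and received a fitted potency; inactive means compounds that showed no inhibition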
CLK2 inh = Kinase Inhibition Study on Inhibitors of CDC-like Kinase 2 (Reaction Biology data) | shares compounds with NTMT1 inh | Reaction Biology kinase assay, 10 uM ATP | Potency, µM, most hits filed as inhibitors | actives 90% (n = 65) | AID 504427, 2011;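 active means compound that inhibits Clk2 kinase in the dose series, with an IC50 potency reported; inactive means no inhibition seen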
CLK3 inh = Kinase Inhibition Study on Inhibitors of CDC-like Kinase 3 (Reaction Biology data) | shares compounds with NTMT1 inh | recombinant CLK3 kinase assay, 10 uM ATP | Potency, µM, most hits filed as inhibitors | actives 40% (n = 65);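 active means compounds that inhibited Clk3 enough in the ten-dose series to give a half-maximal potency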
DYRK1B inh = Kinase Inhibition Study on Inhibitors of Dyrk1b (Reaction Biology data) | shares compounds with NTMT1 inh | Potency, µM, actives largely listed as inhibitors | Recombinant Dyrk1b kinase assay, 10 uM ATP | actives 80% (n = 65);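 active means compounds whose dose response shows an inhibitor phenotype against the kinase Dyrk1b; inactive means compounds showing no inhibitor phenotype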
CLK1 inh = Kinase Inhibition Study on Inhibitors of CDC-like Kinase 1 (Reaction Biology data) | recombinant Clk1 kinase assay, 10 uM ATP | shares compounds with NTMT1 inh | AID 504430, 2011 | actives 90% (n = 65) | Potency, µM, hits mostly inhibitors;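 active means compounds that block the splicing kinase Clk1 enough to give a fitted half-inhibition concentration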
Starred values were filed as active, the others as inactive; i = inactive; ? = inconclusive; · = no result given; [ ] = dose if it differs, or a comment. Unless noted, the call rests on the fitted dose curve; in most records, active means well fitted curve in the direction sought with a large enough effect; inconclusive means small, poorly fitted or top-dose-only effect, or another doubt; inactive means no such curve, though single readings can be large; an effect the other way counts as inactive or inconclusive.

SMILES	B2AR arrestin ag	NTMT1 inh	GPR32 ag	GALK inh	GALC G270D act	DYRK1A inh-1	others
CCOc1ccc(C2Nc3ccccc3-c3nnc(SCc4ccccc4)nc3O2)cc1OC (stereo not given)	i	3.7%	8.6	-1.8%	i	·
Cc1ccc(OCCn2c(CCNC(=O)c3ccccc3[N+](=O)[O-])nc3ccccc32)cc1	·	2.3%	·	·	·	·
CC(C)(C)CNc1ncnc2ccc(-c3ccc4c(c3)OCO4)cc12	·	·	·	·	·	0.0091µM*
Cc1ccccc1OCC(=O)Nc1ccc2nc(SCC(N)=O)sc2c1	i	-22.6%	?	0.0%	i	·
CCC(=O)Nc1cc(-c2nc3cc(C)cc(C)c3o2)ccc1C	i	3.4%	-21.5	-2.0%	i	·
Cn1cnc(CCNc2ncnc3ccc(-c4ccc5c(c4)OCO5)cc23)c1	·	12.0%	·	·	·	1.46µM*
c1nc(N2CCC(N3CCCC3)CC2)c2cc(-c3ccc4c(c3)OCO4)ccc2n1	·	?	·	·	·	23.2µM*	CLK4 RBC=9.96*;DYRK1A inh-2=i;CLK2 inh=i;CLK3 inh=i;DYRK1B inh=i;CLK1 inh=15µM*
C=CC(C)(C)C12CC3C(=O)N4C(CC5(C(C)(C)C=C)c6ccccc6NC45)C(=O)N3C1Nc1ccccc12 (stereo not given)	·	6.3%[29.8 µM]	·	·	·	·
c1nc(NCC2CCOC2)c2cc(-c3ccc4c(c3)OCO4)ccc2n1 (stereo not given)	·	25.1µM*	·	·	·	0.0923µM*

Screening results from PubChem.
